Inconclusive results are not listed. Activity calls are given as the source filed them. Rule for the calls: active = hit-call score of the fitted dose curve at least 0.9, where 1 is the maximum; inconclusive = response in the unintended direction; inactive = score below 0.9.
Experiments:
[1] = molecular target: Cellular tumor antigen p53 (Homo sapiens) (UniProt P04637); assay: TOX21_p53_BLA_p2_ratio: Tox21 HCT-116 p53 Agonism Beta-lactamase Assay, Ratio, Phase 2 (AID 2283592)
Procedure, shortened: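 HCT116 p53-bla; 4000 cells/well; 5 h pre-incubation; cpd in DMSO, 217-fold dilution; 16 h 37C/5% CO2; CCF4-AM 2 h RT; Ex 405, Em 460/530 ratio; DMSO = baseline; positive fitting direction.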

[2] = TOX21_p53_BLA_p3_viability: Viability Assessment in the Tox21 HCT-116 p53 Agonism Beta-lactamase Assay, Phase 3 (AID 2283593);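 note: cells exposed to compound for 16 h before reading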
Procedure, shortened: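 HCT-116 cells (4000/well) rested 5 h at 37C, then got DMSO compounds by pin tool (217-fold dilution) for 16 h at 37C, 5% CO2. After the bla read, CellTiter-Glo was added and luminescence read at 30 min, room temperature.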

[3] = TOX21_p53_BLA_p4_viability: Viability Assessment in the Tox21 HCT-116 p53 Agonism Beta-lactamase Assay, Phase 4 (AID 2283597);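 note: hits lower the luminescence signal meaning cytotoxicity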
Procedure, shortened: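 Cells plated, 5 h pre-incubation; DMSO compounds pinned (217-fold dilution); 16 h, 37C/5% CO2; CCF4-AM 2 h RT; CellTiter-Glo 30 min RT; luminescence read.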

[4] = TOX21_p53_BLA_p5_viability: Viability Assessment in the Tox21 HCT-116 p53 Agonism Beta-lactamase Assay, Phase 5 (AID 2283600)
Procedure, shortened: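 4000 cells/well; 5 h pre-incubation; DMSO compounds pin-transferred, 217-fold dilution; 16 h, 37C/5% CO2; CCF4-AM 2 h RT; CellTiter-Glo 30 min RT; luminescence.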

[5] = molecular target: Cellular tumor antigen p53 (Homo sapiens) (UniProt P04637); assay: TOX21_p53_BLA_p5_ratio: Tox21 HCT-116 p53 Agonism Beta-lactamase Assay, Ratio, Phase 5 (AID 2283599)
Procedure, shortened: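 HCT-116 cells carrying a p53-inducible beta-lactamase reporter were seeded at 4000 cells/well and dosed after 5 h with compound in DMSO (217-fold dilution). After 16 h at 37C, CCF4-AM substrate was added for 2 h, and the 460/530 nm emission ratio was scored as gain-of-signal versus DMSO.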

[6] = molecular target: Cellular tumor antigen p53 (Homo sapiens) (UniProt P04637); assay: TOX21_p53_BLA_p4_ratio: Tox21 HCT-116 p53 Agonism Beta-lactamase Assay, Ratio, Phase 4 (AID 2283601)
Procedure, shortened: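 HCT116 cells carrying an inducible beta-lactamase reporter were plated at 4000 cells/well, rested 5 h, then exposed to compounds in DMSO (217-fold dilution) for 16 h at 37C. CCF4-AM substrate was loaded 2 h at room temperature; 460/530 nm emission ratio scored gain-of-signal versus DMSO.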

Measured: outcome

Cellular tumor antigen p53 (Homo sapiens), sequence (P04637 whole entry, looked up): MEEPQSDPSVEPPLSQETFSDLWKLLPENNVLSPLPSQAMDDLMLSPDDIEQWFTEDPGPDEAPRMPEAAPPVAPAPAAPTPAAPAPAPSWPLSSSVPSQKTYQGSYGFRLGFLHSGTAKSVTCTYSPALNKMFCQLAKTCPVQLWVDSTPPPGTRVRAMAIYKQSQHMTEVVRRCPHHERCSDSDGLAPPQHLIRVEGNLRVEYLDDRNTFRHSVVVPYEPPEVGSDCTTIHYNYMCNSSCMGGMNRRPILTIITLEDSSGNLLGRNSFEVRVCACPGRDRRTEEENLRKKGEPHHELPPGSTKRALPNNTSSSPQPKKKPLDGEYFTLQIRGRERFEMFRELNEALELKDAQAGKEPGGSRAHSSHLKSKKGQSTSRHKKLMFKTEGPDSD

O=P(O)(O)OC(CO)CO
inactive: [1] | [2] | [3] | [4]

CCCCCCCCCCCCCCCCN
inactive: all assays above

CN(Cc1ccccc1)Cc1ccccc1
not listed: [4]
inactive: all other assays above

C=C(C)CC(C)(C)C
inactive: all assays above

CC(C)CCCC(C)N (stereo not drawn)
inactive: all assays above

CN(C)C(=O)CNC(=O)Cc1ccccc1
not listed: [4]
inactive: all other assays above

c1ccc(SSc2ccccc2)cc1
not listed: [4]
inactive: all other assays above

CC(=O)OC(C(=O)c1ccccc1)c1ccccc1 (stereo not drawn)
not listed: [4]
inactive: all other assays above

CC(=O)Nc1cccc(O)c1
not listed: [3]
inactive: all other assays above

CCOc1ccc(NC(=O)OC(C)C)cc1OCC
not listed: [4]
inactive: all other assays above

Oc1ccc(Cl)c2c1CCC2
inactive: all assays above

From PubChem BioAssay (EPA / NIEHS)
